For five compounds, AC50 and outcome results are on record in PubChem BioAssay (EPA / NIEHS).

Each structure is given as a SMILES string. Activity calls are given as the source filed them. Rule for the calls: active = hit-call score of the fitted dose curve at least 0.9, where 1 is the maximum; inactive = score below 0.9.

Conditions in all cases: mRNA level, 48 h; actives raise or lower the signal
Read-out in test [1]: ABC Transporter (ABCB11), ABCB11 (gene 8647)
Put plainly: LTEA_HepaRG_ABCB11: Life Technologies and Expression Analysis (LTEA) Assay for ABC Transporter (ABCB11) using HepaRG (AID 2283463). The method, boiled down:
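HepaRG, 48 h exposure, 8-pt half-log CRC top 100 uM, 0.5% DMSO vehicle, duplicates. Readout: TaqMan qRT-PCR of ABCB11 mRNA, housekeeping-normalized (ACTB/GAPDH/POLR2A). Bidirectional fit vs DMSO baseline.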

Read-out in test [2]: Broad substrate specificity ATP-binding cassette transporter ABCG2 (Homo sapiens) (UniProt Q9UNQ0)
Put plainly: LTEA_HepaRG_ABCG2: Life Technologies and Expression Analysis (LTEA) Assay for ABC Transporter (ABCG2) using HepaRG (AID 2283465). Summed up: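 HepaRG, 48 h exposure, 8-pt half-log series from 100 uM, 0.5% DMSO vehicle, duplicates. Readout: ABCG2 transcript by qRT-PCR (Fluidigm array), housekeeping-normalized; bidirectional curve fit relative to DMSO baseline.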

Read-out in test [3]: ATP-citrate lyase (ACLY), ACLY (gene 47)
Put plainly: LTEA_HepaRG_ACLY: Life Technologies and Expression Analysis (LTEA) Assay for ATP-citrate lyase (ACLY) using HepaRG (AID 2283466). Summed up:
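qRT-PCR readout of ACLY transcript after 48 h chemical treatment of HepaRG cells; expression normalized to three housekeeping genes. Eight-point half-log series, highest 100 uM, 0.5% DMSO vehicle. Gain or loss fitted against DMSO baseline.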

Read-out in test [4]: Peroxisomal acyl-coenzyme A oxidase 1 (ACOX1) gene, ACOX1 (gene 51)
Put plainly: LTEA_HepaRG_ACOX1: Life Technologies and Expression Analysis (LTEA) Assay for Peroxisomal acyl-coenzyme A oxidase 1 (ACOX1) gene using HepaRG (AID 2283467). The method, boiled down:
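HepaRG, 48 h chemical exposure, 8-pt half-log series from 100 uM top, 0.5% DMSO vehicle, duplicates. Readout: ACOX1 mRNA by Fluidigm qRT-PCR, housekeeping-normalized; bidirectional fit vs DMSO baseline.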

Read-out in test [5]: Alkaline Phosphatase, Placental (ALPP) gene, ALPP (gene 250)
Put plainly: LTEA_HepaRG_ALPP: Life Technologies and Expression Analysis (LTEA) Assay for Alkaline Phosphatase, Placental (ALPP) gene using HepaRG (AID 2283468). Summed up: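 Differentiated human HepaRG cells were plated and cultured 48 h, then exposed in duplicate for 48 h in serum-free induction medium to eight half-log concentrations from 100 uM in 0.5% DMSO. ALPP mRNA was measured by TaqMan qRT-PCR, normalized to ACTB, GAPDH, POLR2A.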

Read-out in test [6]: Bcl-2 (BAD) gene, BAD (gene 572)
Put plainly: LTEA_HepaRG_BAD: Life Technologies and Expression Analysis (LTEA) Assay for Bcl-2 (BAD) gene using HepaRG (AID 2283469). The method, boiled down:
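HepaRG, 48 h exposure, 8-pt half-log curve from 100 uM in 0.5% DMSO, duplicates. Readout: TaqMan qRT-PCR for BAD mRNA, housekeeping-normalised (ACTB/GAPDH/POLR2A); gain or loss fitted against DMSO baseline.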

Read-out in test [7]: Bcl-2 (BAX) gene, BAX (gene 581)
Put plainly: LTEA_HepaRG_BAX: Life Technologies and Expression Analysis (LTEA) Assay for Bcl-2 (BAX) gene using HepaRG (AID 2283470). The method, boiled down:
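Gene expression measured by Fluidigm qRT-PCR with three housekeeping genes for normalisation. HepaRG cells, plated 48 h beforehand, treated 48 h at up to 100 uM (8-point, half-log) in 0.5% DMSO. Bidirectional fitting versus DMSO.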

Read-out in test [8]: adenosine kinase (ADK) gene, ADK (gene 132)
Put plainly: LTEA_HepaRG_ADK: Life Technologies and Expression Analysis (LTEA) Assay for adenosine kinase (ADK) gene using HepaRG (AID 2283471). Summed up: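 HepaRG (human liver), 48 h chemical exposure, 8-pt half-log series, top 100 uM, 0.5% DMSO vehicle. Readout: ADK mRNA by qRT-PCR vs housekeeping genes; bidirectional curve fit relative to DMSO baseline.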

Read-out in the next test: BCL2L11 (gene 10018)
Put plainly: LTEA_HepaRG_BCL2L11: Life Technologies and Expression Analysis (LTEA) Assay for Bcl-2 (BCL2L11) gene using HepaRG (AID 2283473). The method, boiled down: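 Differentiated human HepaRG cells in serum-free induction medium were exposed in duplicate for 48 h to eight concentrations (top 100 uM, half-log steps, 0.5% DMSO). BCL2L11 mRNA was quantified by TaqMan qRT-PCR, normalized to ACTB/GAPDH/POLR2A, bidirectional fit versus DMSO.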

Read-out in test [9]: Apolipoprotein A-V (APOA5) gene, APOA5 (gene 116519)
Put plainly: LTEA_HepaRG_APOA5: Life Technologies and Expression Analysis (LTEA) Assay for Apolipoprotein A-V (APOA5) gene using HepaRG (AID 2283474). The method, boiled down: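 Differentiated human HepaRG cells were exposed in duplicate for 48 h to eight half-log concentrations from 100 uM in 0.5% DMSO. APOA5 mRNA was quantified by TaqMan qRT-PCR, normalized to ACTB, GAPDH and POLR2A, and fitted bidirectionally against DMSO.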

Read-out in test [10]: Apoptosis regulator Bcl-2 (Homo sapiens) (UniProt P10415)
Put plainly: LTEA_HepaRG_BCL2: Life Technologies and Expression Analysis (LTEA) Assay for Bcl-2 gene using HepaRG (AID 2283475). The method, boiled down: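 qRT-PCR of BCL2 transcript, normalized to three housekeeping genes (ACTB, GAPDH, POLR2A), after 48 h chemical exposure of HepaRG cells; concentrations top 100 uM with half-log dilutions, 0.5% DMSO vehicle, duplicates; changes up or down fitted relative to vehicle.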

Read-out in test [11]: Bcl-2 (BID) gene, BID (gene 637)
Put plainly: LTEA_HepaRG_BID: Life Technologies and Expression Analysis (LTEA) Assay for Bcl-2 (BID) gene using HepaRG (AID 2283476). The method, boiled down:
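Duplicate 48 h treatments of HepaRG cells in serum-free induction medium spanned 100 uM downward in half-log steps, 0.5% DMSO. Transcript change quantified by qRT-PCR against three housekeeping genes, fitted up or down versus DMSO.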

Read-out in a further test: Caspase-3 (Homo sapiens) (UniProt P42574)
Put plainly: LTEA_HepaRG_CASP3: Life Technologies and Expression Analysis (LTEA) Assay for cysteine-aspartic acid protease (CASP3) using HepaRG (AID 2283477). The method, boiled down: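 Differentiated human HepaRG cells in serum-free induction medium were exposed 48 h to 8-point half-log concentrations from 100 uM (0.5% DMSO vehicle). CASP3 mRNA was measured by qRT-PCR, normalised to ACTB, GAPDH and POLR2A, with bidirectional fitting against DMSO.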

Read-out in test [12]: Cytochrome P450 (CYP24A1), CYP24A1 (gene 1591)
Put plainly: LTEA_HepaRG_CYP24A1: Life Technologies and Expression Analysis (LTEA) Assay for Cytochrome P450 (CYP24A1) using HepaRG (AID 2283478). The method, boiled down:
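Differentiated HepaRG cells, pre-cultured 48 h, were exposed in duplicate for 48 h in serum-free induction medium to 8 half-log concentrations (top 100 uM, 0.5% DMSO). CYP24A1 mRNA was quantified by TaqMan qRT-PCR, normalized to ACTB/GAPDH/POLR2A, fitted bidirectionally versus DMSO.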

Read-out in test [13]: Cytochrome P450 (CYP1A2), CYP1A2 (gene 1544)
Put plainly: LTEA_HepaRG_CYP1A2: Life Technologies and Expression Analysis (LTEA) Assay for Cytochrome P450 (CYP1A2) using HepaRG (AID 2283479). Summed up: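 Differentiated human HepaRG cells in serum-free induction medium were exposed in duplicate for 48 h to 8-point half-log concentrations up to 100 uM in 0.5% DMSO. CYP1A2 mRNA measured by qRT-PCR, normalized to ACTB, GAPDH, POLR2A; bidirectional fit vs DMSO.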

Read-out in test [14]: Cytochrome P450 (CYP2B6), CYP2B6 (gene 1555)
Put plainly: LTEA_HepaRG_CYP2B6: Life Technologies and Expression Analysis (LTEA) Assay for Cytochrome P450 (CYP2B6) using HepaRG (AID 2283481). Summed up:
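Differentiated HepaRG cells, serum-free induction medium, exposed 48 h in duplicate to 8-point half-log concentrations from 100 uM in 0.5% DMSO. CYP2B6 mRNA by qRT-PCR, normalized to ACTB, GAPDH, POLR2A; bidirectional fit versus DMSO.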

Read-out in test [15]: Cytochrome P450 2C19 (Homo sapiens) (UniProt P33261)
Put plainly: LTEA_HepaRG_CYP2C19: Life Technologies and Expression Analysis (LTEA) Assay for CYP2C19 using HepaRG (AID 2283482). Summed up: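 Differentiated human HepaRG cells were exposed for 48 h in serum-free induction medium to 8 concentrations (top 100 uM, half-log steps, 0.5% DMSO). CYP2C19 mRNA was measured by qRT-PCR, normalized to ACTB/GAPDH/POLR2A, and fitted bidirectionally against DMSO.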

Read-out in test [16]: cysteine-aspartic acid protease (CASP8), CASP8 (gene 841)
Put plainly: LTEA_HepaRG_CASP8: Life Technologies and Expression Analysis (LTEA) Assay for cysteine-aspartic acid protease (CASP8) using HepaRG (AID 2283480). Summed up:
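qRT-PCR readout of CASP8 mRNA, normalized to three housekeeping genes, after 48 h chemical exposure of HepaRG cells; 8-point half-log series, top 100 uM, 0.5% DMSO vehicle. Bidirectional curve fitting against DMSO baseline.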

Read-out in test [17]: Alpha-fetoprotein (AFP) gene, AFP (gene 174)
Put plainly: LTEA_HepaRG_AFP: Life Technologies and Expression Analysis (LTEA) Assay for Alpha-fetoprotein (AFP) gene using HepaRG (AID 2283472). The method, boiled down:
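AFP transcript measured by TaqMan qRT-PCR with three housekeeping genes for normalization, after 48 h chemical treatment of HepaRG cells (top 100 uM, half-log steps, 0.5% DMSO). Gain or loss fitted against vehicle.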

Caspase-3 (Homo sapiens), sequence (P42574 whole entry, looked up): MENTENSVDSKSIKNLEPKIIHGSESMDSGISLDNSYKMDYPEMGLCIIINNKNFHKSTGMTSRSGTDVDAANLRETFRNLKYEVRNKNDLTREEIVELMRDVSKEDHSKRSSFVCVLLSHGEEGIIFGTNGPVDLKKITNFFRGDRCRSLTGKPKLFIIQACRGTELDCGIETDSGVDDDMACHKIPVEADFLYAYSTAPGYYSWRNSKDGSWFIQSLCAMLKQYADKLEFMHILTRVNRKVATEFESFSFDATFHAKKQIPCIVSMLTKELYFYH
Broad substrate specificity ATP-binding cassette transporter ABCG2 (Homo sapiens), sequence (Q9UNQ0 whole entry, looked up): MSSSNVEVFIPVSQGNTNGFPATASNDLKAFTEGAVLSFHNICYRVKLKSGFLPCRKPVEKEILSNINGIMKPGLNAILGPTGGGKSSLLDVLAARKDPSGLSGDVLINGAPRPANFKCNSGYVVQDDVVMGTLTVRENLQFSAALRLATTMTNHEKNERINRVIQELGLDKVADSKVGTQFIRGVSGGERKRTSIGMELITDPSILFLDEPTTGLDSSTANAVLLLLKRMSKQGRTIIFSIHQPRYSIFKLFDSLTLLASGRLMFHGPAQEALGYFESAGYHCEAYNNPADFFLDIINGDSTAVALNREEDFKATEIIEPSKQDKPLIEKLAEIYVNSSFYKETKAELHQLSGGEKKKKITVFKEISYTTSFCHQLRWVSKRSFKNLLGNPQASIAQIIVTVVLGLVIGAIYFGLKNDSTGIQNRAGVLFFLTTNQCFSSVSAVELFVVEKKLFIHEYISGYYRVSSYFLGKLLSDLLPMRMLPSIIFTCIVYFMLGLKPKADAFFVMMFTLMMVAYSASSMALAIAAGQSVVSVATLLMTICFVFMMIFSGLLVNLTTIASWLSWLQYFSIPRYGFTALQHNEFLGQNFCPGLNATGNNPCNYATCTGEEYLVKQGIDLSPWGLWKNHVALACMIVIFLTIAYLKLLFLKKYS
Cytochrome P450 2C19 (Homo sapiens), sequence (P33261 whole entry, looked up): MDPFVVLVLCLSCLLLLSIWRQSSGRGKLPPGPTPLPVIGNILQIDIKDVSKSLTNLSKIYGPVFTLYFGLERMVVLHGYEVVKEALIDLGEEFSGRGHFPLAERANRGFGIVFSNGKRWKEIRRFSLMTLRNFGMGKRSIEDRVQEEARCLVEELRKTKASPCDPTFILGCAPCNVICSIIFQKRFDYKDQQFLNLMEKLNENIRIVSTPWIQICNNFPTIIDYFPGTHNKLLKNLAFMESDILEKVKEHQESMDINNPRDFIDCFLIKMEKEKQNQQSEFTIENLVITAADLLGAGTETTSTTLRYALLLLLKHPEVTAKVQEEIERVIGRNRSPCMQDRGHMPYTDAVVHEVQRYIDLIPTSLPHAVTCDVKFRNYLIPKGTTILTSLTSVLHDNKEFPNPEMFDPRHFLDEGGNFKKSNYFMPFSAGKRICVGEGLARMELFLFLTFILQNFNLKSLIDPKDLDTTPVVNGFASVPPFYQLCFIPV
Apoptosis regulator Bcl-2 (Homo sapiens), sequence (P10415 whole entry, looked up): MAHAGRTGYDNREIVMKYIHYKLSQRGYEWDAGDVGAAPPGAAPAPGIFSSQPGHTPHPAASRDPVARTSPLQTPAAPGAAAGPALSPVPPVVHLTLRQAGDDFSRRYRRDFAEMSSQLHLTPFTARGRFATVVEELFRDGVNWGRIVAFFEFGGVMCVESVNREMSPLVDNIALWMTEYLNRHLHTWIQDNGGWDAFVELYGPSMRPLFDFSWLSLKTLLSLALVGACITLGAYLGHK

One may read the AC50 as the midpoint of the concentration-response curve, whichever way the signal moves. Turning to `COc1ccc2sc(C(=O)Nc3nnn[nH]3)c(OC(C)C)c2c1`, the AC50 in test [1] was 12.1 µM (active); in test [3], 11.9 µM (active); in [7], 50 µM (active); with BCL2L11 (gene 10018), 31.1 µM (active); in test [10], 25.2 µM (active); in [13], 15.8 µM (active). The AC50 in test [14] is 87.1 µM (active); in test [15] it was 87 µM (active). For the same compound, the result in test [2], in test [4], in test [5], in test [6], in [8] and in test [9] was inactive. The compound was called inactive (in [11]; in the test with Caspase-3 (Homo sapiens); in test [12]).
In the case of `CC1=CC(=O)CC(C)(C)C1`, the call in test [1], in test [2], in test [3], in test [4], in test [5] and in test [6] was inactive. In addition, the call (in test [7]; in [8]; in the test with BCL2L11 (gene 10018); in [9]; in test [10]; in test [11]) was inactive. Also, the outcome (in the test with Caspase-3 (Homo sapiens); in test [12]; in [13]; in [14]; in test [15]) was inactive.
For the compound `COCCOc1cc2cc(C(=O)NC3CCN(C(C)C)CC3)n(CC(=O)Nc3ccc(Cl)cn3)c2cn1`, the AC50 is 59.5 µM (active) in test [1]; 39.4 µM (active) in [4]; 15.2 µM (active) with BCL2L11 (gene 10018); 45 µM (active) in test [9]; 2.12 µM (active) in test [13]; 70.6 µM (active) in test [14]. Besides, the AC50 in test [15] was 66.8 µM (active). In addition, the compound was classed as inactive in test [2], in [3], in test [5], in test [6], in [7] and in [8]. In addition, the outcome (in [10]; in test [11]; with Caspase-3 (Homo sapiens); in test [12]; in [16]) was inactive.
`CCOC(=O)CC(CC(=O)OCC)(OC(C)=O)C(=O)OCC`: the compound was called inactive in [1], in test [2], in [3], in [4], in [5] and in test [6]. For the same compound, the outcome (in [7]; in test [8]; in test [17]; with BCL2L11 (gene 10018); in test [9]; in test [10]) was inactive. Further, the result (in test [11]; in the test with Caspase-3 (Homo sapiens); in [12]; in test [14]; in test [15]) was inactive. Besides, the half-maximal activity concentration (AC50) in test [13] is 20.5 µM (active).
`CC(C)(O)c1coc(S(=O)(=O)NC(=O)Nc2c3c(cc4c2CCC4)CCC3)c1`: the AC50 in [1] was 50 µM (active); in [13] it was 50 µM (active); in [14] it was 2.62 µM (active). Besides, the compound was classed as inactive in test [2], in test [3], in test [4], in test [5], in [6] and in test [7]. Further, the compound was called inactive (in test [8]; in the test with BCL2L11 (gene 10018); in test [9]; in test [10]; in the test with Caspase-3 (Homo sapiens); in test [12]). In [16], the result was inactive.
